Among the data in ChEMBL document CHEMBL3988442, “University of Dundee, Small-Polar-MMV Screening Library” (2021) are Percent Effect values, retold here.

For some of these results: Results with a measured potency or affinity are listed apart.

Holding throughout (set-up): scale not given: direction of the effect not stated beside the values
In experiment [1] the target is Protein translocase subunit SecA (Escherichia coli (strain K12)) (UniProt P10408). The experiment in a line: Assay to Identify E. coli SecA ATPase Inhibitors. Format: functional. To be noted: 30 µM.
Chain of Protein translocase subunit SecA (Escherichia coli (strain K12)) (P10408 whole entry): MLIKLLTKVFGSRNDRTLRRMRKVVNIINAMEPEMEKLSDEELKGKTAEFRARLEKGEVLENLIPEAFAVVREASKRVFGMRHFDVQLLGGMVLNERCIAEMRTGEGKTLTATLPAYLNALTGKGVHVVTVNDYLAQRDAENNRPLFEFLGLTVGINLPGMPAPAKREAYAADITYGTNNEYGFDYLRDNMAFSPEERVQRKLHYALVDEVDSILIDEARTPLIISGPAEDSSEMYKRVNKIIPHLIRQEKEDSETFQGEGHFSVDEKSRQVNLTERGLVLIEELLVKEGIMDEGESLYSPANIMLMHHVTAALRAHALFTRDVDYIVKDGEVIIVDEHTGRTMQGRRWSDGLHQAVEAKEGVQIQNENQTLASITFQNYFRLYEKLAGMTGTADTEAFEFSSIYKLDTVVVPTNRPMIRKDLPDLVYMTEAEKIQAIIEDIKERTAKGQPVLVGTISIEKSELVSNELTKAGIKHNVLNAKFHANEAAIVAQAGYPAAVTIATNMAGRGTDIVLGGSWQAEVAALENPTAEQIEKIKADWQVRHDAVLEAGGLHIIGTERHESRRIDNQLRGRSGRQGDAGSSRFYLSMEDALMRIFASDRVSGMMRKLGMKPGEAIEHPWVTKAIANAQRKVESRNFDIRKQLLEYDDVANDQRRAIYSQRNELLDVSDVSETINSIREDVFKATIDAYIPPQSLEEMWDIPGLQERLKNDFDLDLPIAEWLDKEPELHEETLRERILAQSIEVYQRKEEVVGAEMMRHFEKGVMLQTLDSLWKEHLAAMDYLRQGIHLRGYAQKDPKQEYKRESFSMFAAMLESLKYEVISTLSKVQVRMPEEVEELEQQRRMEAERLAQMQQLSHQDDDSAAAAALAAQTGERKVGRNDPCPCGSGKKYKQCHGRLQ
Experiment [2] has as its target T1, Ubiquitin-activating enzyme e1, putative (Leishmania donovani (strain BPK282A1)) (UniProt E9BSI1).
T1 sequence (whole entry): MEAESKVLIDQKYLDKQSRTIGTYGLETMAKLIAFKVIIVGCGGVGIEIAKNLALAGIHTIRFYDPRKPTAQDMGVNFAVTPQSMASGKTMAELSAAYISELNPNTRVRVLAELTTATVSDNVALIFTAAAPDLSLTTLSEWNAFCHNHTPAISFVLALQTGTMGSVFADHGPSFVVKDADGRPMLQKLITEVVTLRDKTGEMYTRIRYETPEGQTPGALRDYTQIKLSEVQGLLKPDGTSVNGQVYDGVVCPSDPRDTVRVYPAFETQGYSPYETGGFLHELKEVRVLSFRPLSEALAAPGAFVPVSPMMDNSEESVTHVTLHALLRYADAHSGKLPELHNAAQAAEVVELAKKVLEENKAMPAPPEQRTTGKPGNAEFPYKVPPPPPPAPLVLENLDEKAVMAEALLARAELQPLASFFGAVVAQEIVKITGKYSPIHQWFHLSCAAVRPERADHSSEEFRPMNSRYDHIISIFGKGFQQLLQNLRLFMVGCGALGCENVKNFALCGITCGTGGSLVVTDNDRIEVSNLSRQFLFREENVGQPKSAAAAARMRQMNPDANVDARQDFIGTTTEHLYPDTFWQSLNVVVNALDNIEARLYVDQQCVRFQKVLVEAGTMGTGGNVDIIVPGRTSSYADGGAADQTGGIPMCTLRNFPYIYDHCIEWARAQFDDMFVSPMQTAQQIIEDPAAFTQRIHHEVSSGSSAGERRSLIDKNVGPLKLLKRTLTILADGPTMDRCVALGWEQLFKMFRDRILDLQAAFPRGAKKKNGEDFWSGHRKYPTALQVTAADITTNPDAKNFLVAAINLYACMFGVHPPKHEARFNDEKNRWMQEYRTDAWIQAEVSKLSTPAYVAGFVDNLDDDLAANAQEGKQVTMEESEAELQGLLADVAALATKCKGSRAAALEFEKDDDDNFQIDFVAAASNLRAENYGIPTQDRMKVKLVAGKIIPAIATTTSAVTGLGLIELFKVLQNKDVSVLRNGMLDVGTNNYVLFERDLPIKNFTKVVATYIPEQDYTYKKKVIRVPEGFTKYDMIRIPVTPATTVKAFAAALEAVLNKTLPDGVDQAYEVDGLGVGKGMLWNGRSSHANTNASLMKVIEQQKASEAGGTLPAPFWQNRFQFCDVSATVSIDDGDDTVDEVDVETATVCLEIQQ
The experiment in a line: Leishmania donovani Ubiquitin Activating Enzyme (LdE1). Format: functional. Particulars: 30 µM.

Experiment [3] deals with T2, Aspartate--tRNA(Asp/Asn) ligase (Mycobacterium tuberculosis (strain ATCC 25618 / H37Rv)) (UniProt P9WFW3).
T2 sequence (whole entry): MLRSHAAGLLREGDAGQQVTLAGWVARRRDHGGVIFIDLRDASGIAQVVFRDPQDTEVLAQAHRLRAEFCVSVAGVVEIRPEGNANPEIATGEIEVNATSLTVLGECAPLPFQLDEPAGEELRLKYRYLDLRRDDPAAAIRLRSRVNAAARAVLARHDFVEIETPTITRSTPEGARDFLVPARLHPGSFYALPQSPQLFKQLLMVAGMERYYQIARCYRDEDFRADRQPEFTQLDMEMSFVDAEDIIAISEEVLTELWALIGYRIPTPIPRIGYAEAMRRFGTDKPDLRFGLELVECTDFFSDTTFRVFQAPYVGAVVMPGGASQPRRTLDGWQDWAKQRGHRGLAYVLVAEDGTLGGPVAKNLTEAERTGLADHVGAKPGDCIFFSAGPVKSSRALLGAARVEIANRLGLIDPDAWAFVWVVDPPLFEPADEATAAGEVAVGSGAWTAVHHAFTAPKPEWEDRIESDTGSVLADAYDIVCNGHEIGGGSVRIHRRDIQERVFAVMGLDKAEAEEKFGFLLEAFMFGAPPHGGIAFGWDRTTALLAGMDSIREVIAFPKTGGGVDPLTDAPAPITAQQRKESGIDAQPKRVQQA
The experiment in a line: Assay for Asp RNA synthetase-1 from Mycobacterium tuberculosis. Format: functional. Particulars: 30 µM.

The target of experiment [4] is AMP-activated protein kinase, AMPK (Homo sapiens) (UniProt P54646+O43741+P54619+Q9UGJ0+Q9Y478+Q13131+Q9UGI9). The experiment in a line: AMP-dependent Kinase enzyme assay. An in vitro enzyme assay that detects ADP turnover that is directly proportional to AMPK activity. This uses naive AMPK that is activated during the assay with MK-8722. Format: functional. Particulars: 30 µM.

In experiment [5] the target is Sialic acid-binding Ig-like lectin 9 (Homo sapiens) (UniProt Q9Y336). The experiment in a line: Hs-Siglec9 ALPHAscreen SOP 20170721. Particulars: 10 µM. (Bead proximity is the source of the signal in Alpha formats.)
Chain of Sialic acid-binding Ig-like lectin 9 (Homo sapiens) (Q9Y336 whole entry): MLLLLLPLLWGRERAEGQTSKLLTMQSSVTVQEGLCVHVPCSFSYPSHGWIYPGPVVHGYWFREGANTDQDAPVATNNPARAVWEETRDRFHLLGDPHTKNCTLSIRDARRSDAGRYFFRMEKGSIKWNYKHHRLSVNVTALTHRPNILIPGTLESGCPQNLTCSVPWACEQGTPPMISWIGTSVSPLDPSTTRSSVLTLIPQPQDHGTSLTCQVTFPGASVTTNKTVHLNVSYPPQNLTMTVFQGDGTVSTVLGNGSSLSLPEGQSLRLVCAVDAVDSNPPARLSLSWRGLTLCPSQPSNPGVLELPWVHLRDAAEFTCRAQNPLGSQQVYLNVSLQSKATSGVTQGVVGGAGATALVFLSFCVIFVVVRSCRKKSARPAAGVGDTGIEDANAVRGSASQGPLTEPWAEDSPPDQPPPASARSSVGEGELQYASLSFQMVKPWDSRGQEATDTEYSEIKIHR
The test system of experiment [6] is Trypanosoma cruzi. The experiment in a line: Trypanosoma cruzi phosphomannomutase and mannose-1-phosphate guanylyltransferase assay. To be noted: 10 µM. Format: functional.
For experiment [7], the target named is T3, Arginase-2, mitochondrial (Homo sapiens) (UniProt P78540).
T3 sequence (whole entry): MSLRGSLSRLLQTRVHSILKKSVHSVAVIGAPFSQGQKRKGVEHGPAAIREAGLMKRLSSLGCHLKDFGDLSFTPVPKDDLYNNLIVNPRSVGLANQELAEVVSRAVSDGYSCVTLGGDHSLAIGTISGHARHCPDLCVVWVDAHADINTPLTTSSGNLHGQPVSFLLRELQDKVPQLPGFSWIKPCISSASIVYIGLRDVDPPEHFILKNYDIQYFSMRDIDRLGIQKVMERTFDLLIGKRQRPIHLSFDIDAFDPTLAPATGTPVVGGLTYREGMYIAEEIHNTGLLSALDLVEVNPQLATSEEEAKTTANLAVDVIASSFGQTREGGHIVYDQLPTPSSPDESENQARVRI
Briefly: in vitro enzyme assay to detect the production of urea directly proportional to the activity of Arginase II. Further: in the data most compounds retested in dose-response had high values. Particulars: 33.3 µM. Format: functional.

Experiment [8] addresses T4, Proteasome subunit beta (Trypanosoma cruzi) (UniProt O96673).
T4 sequence (whole entry): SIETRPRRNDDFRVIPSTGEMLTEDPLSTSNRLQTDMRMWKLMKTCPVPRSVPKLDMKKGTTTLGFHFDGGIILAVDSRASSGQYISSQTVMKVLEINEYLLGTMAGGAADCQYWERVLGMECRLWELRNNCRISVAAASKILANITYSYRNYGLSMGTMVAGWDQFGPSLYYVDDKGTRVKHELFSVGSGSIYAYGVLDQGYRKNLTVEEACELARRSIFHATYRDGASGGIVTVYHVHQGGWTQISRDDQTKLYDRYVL
The experiment in a line: Trypanosoma cruzi proteasome chymotrypsin-like activity (TcProtChymo) assay. Further: in the data most compounds retested in dose-response had high values. Particulars: 9.37 µM. Format: functional.

The species entered for experiment [9] is Homo sapiens. Briefly: To identify inhibition of the IFN signalling (Jak-Stat) pathway via expression of an eGFP reporter gene under the control of an IFN-stimulated response element (ISRE) containing MxA promoter. Format: functional. To be noted: 30 µM. On the technique in general: In a reporter assay the amount or activity of a reporter protein is the signal.

Experiment [10] addresses Shiga toxin 2 (Escherichia coli O157:H7) (UniProt P09385+P09386). Briefly: E. coli 0.157:H7 Shiga Toxin SOP - stx2 screening assay. Format: functional. Particulars: 30 µM.
Experiment [11] concerns the target T5, Tyrosyl-tRNA synthetase, putative (Trypanosoma cruzi (strain CL Brener)) (UniProt Q4DSP6).
T5 sequence (whole entry): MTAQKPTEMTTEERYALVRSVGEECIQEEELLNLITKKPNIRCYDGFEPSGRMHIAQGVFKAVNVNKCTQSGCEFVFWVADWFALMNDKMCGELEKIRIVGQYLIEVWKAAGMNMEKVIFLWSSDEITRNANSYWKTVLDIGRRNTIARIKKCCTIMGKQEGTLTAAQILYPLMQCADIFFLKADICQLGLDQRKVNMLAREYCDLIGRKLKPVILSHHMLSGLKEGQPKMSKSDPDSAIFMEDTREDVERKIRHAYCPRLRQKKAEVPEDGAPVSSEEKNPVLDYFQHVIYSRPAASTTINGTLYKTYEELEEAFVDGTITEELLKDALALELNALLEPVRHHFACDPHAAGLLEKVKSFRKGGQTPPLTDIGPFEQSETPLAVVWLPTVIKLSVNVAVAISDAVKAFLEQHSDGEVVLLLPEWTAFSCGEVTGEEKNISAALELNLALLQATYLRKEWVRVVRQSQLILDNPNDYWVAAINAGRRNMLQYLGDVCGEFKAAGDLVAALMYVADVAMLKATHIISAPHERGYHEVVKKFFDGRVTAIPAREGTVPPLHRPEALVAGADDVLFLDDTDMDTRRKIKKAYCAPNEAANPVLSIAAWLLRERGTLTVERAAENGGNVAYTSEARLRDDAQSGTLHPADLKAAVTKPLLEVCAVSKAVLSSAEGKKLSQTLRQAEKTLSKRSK
The experiment in a line: Trypanosoma cruzi tyrosyl tRNA synthetase (TcYRS) _High Tyrosine SOP. Further: in the data most compounds retested in dose-response had high values. Format: functional. To be noted: 30 µM.

Experiment [12] addresses T5, Tyrosyl-tRNA synthetase, putative (Trypanosoma cruzi (strain CL Brener)). The experiment in a line: Trypanosoma cruzi tyrosyl tRNA synthetase (TcYRS) SOP. Format: functional. Particulars: 30 µM.
For experiment [13], the target named is Chromo domain-containing protein 1 (Saccharomyces cerevisiae (strain ATCC 204508 / S288c) (Baker's yeast)) (UniProt P32657). Briefly: ScCHD-1 Enzyme Inhibition Assay. Further: in the data most compounds retested in dose-response had high values. Format: functional. To be noted: 30 µM.
Chain of Chromo domain-containing protein 1 (Saccharomyces cerevisiae (strain ATCC 204508 / S288c) (Baker's yeast)) (P32657 whole entry, the tested form may be a part): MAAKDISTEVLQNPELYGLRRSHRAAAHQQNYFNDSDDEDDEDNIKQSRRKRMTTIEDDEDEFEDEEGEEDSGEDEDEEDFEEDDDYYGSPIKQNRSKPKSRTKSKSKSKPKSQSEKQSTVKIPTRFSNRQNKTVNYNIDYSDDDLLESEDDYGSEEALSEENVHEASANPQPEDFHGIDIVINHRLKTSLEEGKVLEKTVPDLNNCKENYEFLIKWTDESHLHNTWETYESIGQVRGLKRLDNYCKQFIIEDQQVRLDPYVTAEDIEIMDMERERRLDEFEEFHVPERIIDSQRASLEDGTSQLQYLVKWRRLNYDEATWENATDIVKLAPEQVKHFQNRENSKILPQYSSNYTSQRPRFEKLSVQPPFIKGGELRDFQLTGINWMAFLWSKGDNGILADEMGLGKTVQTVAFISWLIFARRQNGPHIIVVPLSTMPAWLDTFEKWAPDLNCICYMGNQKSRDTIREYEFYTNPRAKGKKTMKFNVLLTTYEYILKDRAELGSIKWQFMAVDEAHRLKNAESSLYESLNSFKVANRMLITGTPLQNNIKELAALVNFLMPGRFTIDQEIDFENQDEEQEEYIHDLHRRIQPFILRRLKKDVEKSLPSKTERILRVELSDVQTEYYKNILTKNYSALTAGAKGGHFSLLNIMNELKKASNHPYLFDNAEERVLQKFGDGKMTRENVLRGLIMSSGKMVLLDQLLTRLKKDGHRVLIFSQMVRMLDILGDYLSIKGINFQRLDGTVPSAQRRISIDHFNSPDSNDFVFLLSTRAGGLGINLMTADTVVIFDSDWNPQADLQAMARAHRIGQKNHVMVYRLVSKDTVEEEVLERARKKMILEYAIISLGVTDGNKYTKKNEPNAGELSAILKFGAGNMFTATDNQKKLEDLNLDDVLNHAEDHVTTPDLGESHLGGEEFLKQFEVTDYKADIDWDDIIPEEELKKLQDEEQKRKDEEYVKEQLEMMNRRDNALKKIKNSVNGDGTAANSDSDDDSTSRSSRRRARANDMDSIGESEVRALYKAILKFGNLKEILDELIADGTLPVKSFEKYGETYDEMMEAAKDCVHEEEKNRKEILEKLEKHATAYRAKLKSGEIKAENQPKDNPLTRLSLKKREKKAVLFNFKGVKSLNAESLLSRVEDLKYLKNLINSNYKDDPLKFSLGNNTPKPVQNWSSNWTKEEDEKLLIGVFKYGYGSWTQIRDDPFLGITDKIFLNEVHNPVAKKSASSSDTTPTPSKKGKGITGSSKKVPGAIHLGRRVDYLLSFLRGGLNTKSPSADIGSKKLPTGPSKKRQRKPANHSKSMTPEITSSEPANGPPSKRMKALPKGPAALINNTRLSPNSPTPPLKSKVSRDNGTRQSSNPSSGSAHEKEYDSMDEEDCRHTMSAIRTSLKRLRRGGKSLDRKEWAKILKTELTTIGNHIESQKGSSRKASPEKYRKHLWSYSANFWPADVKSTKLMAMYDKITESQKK

As to `CCN1C[C@H]2C[C@H](C(=O)NCc3cccnc3)[C@@H](C1)O2`, the Percent Effect in [1] was -1.53%; in experiment [2], 0%; in experiment [3], 4.45%; in experiment [4], -69.3%; in experiment [5], 5.53%; in experiment [6], 1.07%. For the same compound, the Percent Effect is 2.23% in experiment [7]; 11.1% in [8]; -10.6% in experiment [9]; 2.21% in [10]; 3.24% in [11]; 10.3% in [12]. The Percent Effect in experiment [13] was 2%.

Turning to `Cc1cc(CN2CC[C@H]3C[C@H](c4nccs4)O[C@@H]3C2)no1`, the Percent Effect in [1] was 2.63%; in experiment [2], -2.7%; in experiment [3], -1.08%; in experiment [4], 5.99%; in experiment [5], 4.06%; in experiment [6], -1.47%. The Percent Effect is 0.319% in experiment [7]; 12.9% in experiment [8]; -4.4% in experiment [9]; 3.88% in experiment [10]; 0% in experiment [11]; 0% in experiment [12]. The Percent Effect in experiment [13] was 7.66%.

Turning to `COC[C@@H]1CCC[C@]12CN(Cc1cccc(C)n1)CCO2`, the Percent Effect in experiment [1] was 2.73%; in experiment [2], 4%; in [3], 3.92%; in experiment [4] it was 0.13%; in [5] it was -3.4%; in experiment [6], -8.45%. Moreover, the Percent Effect in experiment [7] is 0.528%; in [8] it was 15.3%; in [9], 9.81%; in experiment [10], -43.1%; in [11], 2.12%; in experiment [12] it was 2.56%. Moreover, the Percent Effect in [13] was -8.43%.

Take `CCS(=O)(=O)N[C@@H]1CN(Cc2cc(C)on2)C[C@@H]2CCCO[C@@H]21`: the Percent Effect is -5.04% in [1]; 8.11% in experiment [2]; 4.25% in experiment [3]; 0.656% in [4]; 19% in experiment [5]; 1.66% in experiment [6]. The Percent Effect in experiment [7] is 4.71%; in experiment [8], 6.27%; in experiment [9] it was -3.3%; in [10], 1.95%; in experiment [11] it was 6.45%; in [12], 18.5%. The Percent Effect in experiment [13] was -4.16%.

Take `Cc1noc(C)c1CN1CCOC2(CCCN(c3nccs3)C2)C1` (stereo unspecified): the Percent Effect in experiment [1] was -8.9%; in experiment [2], 8%; in experiment [3] it was 7.92%; in [4] it was 26.5%; in experiment [5], 1.44%; in [6], -6.18%. In addition, the Percent Effect in experiment [7] was -56.1%; in experiment [8] it was 2.91%; in [9], 21.7%; in [10], -14.3%; in [11], -7.29%; in [12], -30%. For the same compound, the Percent Effect in [13] was -4.72%.

Consider `c1cncc(COC[C@H]2CC[C@H]3[C@H](CCN3Cc3cccs3)O2)c1`, for which the Percent Effect in experiment [1] was -1.85%; in experiment [2] it was 13.3%; in [3], 6.9%; in [4] it was 3.86%; in [5], 2.88%; in experiment [6], -0.197%. For the same compound, the Percent Effect is 3.5% in [7]; 22.8% in experiment [8]; 3.65% in experiment [9]; -13.6% in experiment [10]; 7.45% in [11]; 14.1% in [12]. Also, the Percent Effect in [13] was -5.4%.

Take `c1ccc(CN2CC[C@H]3CO[C@H](CNc4ncccn4)[C@H]3C2)nc1`: the Percent Effect in experiment [1] was -2.49%; in [2] it was 8%; in [3], -3.84%; in [4], 2.38%; in experiment [5] it was 4.32%; in experiment [6], -0.772%. The Percent Effect in experiment [7] was -54.3%; in experiment [8], 9.74%; in [9] it was -5.93%; in experiment [10], 3.55%; in experiment [11] it was 2.08%; in experiment [12], 12.5%. In experiment [13], the Percent Effect was -8.55%.
